# Results published in paper PMC7862700, “An all-to-all approach to the identification of sequence-specific readers for epigenetic DNA modifications on cytosine”.
# Columns and labels:
# Assay in all cases: DAPPL (digital affinity profiling via proximity ligation, sequencing); 10 mM Tris-HCl pH 7.5, 50 mM NaCl, 1 mM DTT, 4% glycerol, room temperature, 30 min; GST-TFs on glutathione beads, 16-mer random dsDNA library, 0.1% formaldehyde crosslink after washing; high values mean tight binding
# FLI1 = biological target: T1, FLI1 (Homo sapiens, UniProt Q01543 1-452); details: protein: recombinant; tags: N-terminal GST; dsDNA, one strand shown
# T1 sequence: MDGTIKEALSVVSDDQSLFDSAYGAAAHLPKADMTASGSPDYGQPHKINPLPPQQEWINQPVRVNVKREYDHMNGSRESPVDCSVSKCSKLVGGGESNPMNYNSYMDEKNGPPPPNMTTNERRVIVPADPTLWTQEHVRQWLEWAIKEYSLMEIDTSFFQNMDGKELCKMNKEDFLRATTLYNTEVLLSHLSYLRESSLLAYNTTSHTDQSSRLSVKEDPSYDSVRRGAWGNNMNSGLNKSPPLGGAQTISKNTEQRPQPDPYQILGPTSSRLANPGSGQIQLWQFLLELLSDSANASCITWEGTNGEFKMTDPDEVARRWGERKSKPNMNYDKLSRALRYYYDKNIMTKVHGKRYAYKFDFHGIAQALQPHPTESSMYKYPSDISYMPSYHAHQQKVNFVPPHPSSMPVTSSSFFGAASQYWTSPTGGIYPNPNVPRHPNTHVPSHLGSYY
# Summary of the method: (§1)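 GST fusions of human transcription factors were expressed in yeast and captured with glutathione beads. Once given DNA barcodes and pooled alongside a tag-only sample, they were incubated for 30 min at room temperature with 200 nmole of a random double-stranded 16-mer DNA library in Tris/NaCl/DTT/glycerol buffer, then washed, crosslinked (0.1% formaldehyde), proximity-ligated, PCR-amplified and sequenced on an Illumina NextSeq500. The binding signal of each hexamer is its read frequency for a factor divided by its frequency for the tag-only sample.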
# ELK1 = biological target: T2, ELK1 (Homo sapiens, UniProt P19419 1-428); details: protein: recombinant; tags: N-terminal GST; dsDNA, one strand shown
# T2 sequence: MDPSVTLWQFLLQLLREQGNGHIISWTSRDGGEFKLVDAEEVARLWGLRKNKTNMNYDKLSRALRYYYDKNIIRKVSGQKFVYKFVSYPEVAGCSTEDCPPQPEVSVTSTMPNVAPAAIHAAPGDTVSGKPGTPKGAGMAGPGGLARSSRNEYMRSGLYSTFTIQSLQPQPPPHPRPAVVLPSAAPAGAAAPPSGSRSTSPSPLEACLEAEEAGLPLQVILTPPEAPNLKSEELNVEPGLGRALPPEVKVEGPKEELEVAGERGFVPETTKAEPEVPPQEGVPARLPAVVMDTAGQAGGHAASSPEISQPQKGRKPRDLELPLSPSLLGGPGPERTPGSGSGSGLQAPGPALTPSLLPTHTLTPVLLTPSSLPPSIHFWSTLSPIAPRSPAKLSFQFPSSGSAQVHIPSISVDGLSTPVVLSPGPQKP
# Summary of the method: as §1
# GABPA = biological target: T3, GABPA (Homo sapiens, UniProt Q06546 1-454); details: protein: recombinant; tags: N-terminal GST; dsDNA, one strand shown
# T3 sequence: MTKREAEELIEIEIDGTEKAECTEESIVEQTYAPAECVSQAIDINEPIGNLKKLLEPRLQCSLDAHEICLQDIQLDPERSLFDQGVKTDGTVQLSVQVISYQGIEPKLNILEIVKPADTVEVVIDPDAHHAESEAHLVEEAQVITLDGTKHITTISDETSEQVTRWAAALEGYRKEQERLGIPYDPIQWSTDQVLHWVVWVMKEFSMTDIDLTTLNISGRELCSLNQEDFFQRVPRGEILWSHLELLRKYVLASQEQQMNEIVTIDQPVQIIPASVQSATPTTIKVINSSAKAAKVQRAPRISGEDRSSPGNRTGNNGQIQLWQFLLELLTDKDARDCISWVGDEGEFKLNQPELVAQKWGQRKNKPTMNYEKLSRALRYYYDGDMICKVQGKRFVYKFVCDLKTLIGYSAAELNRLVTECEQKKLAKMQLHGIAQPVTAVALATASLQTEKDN
# Summary of the method: as §1
# ERG = biological target: T4, ERG (Homo sapiens, UniProt P11308 1-479); details: protein: recombinant; tags: N-terminal GST; dsDNA, one strand shown
# T4 sequence: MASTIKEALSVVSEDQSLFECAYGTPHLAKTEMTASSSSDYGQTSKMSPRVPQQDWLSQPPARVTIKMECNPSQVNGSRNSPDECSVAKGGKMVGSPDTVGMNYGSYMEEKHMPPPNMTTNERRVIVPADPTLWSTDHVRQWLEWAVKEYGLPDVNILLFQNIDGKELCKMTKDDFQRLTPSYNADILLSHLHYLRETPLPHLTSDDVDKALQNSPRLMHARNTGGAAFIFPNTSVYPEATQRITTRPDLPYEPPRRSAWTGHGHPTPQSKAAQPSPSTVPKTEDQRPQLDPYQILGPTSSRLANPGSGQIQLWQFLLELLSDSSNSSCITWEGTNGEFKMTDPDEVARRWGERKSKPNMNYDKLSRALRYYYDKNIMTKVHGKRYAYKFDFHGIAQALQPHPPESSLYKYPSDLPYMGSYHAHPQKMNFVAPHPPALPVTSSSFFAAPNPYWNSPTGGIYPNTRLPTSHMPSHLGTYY
# Summary of the method: as §1
# ELF1 = ELF1 (Homo sapiens, UniProt P32519 1-619); details: protein: recombinant; tags: N-terminal GST; dsDNA, one strand shown
# Chain of ELF1 (P32519 whole entry): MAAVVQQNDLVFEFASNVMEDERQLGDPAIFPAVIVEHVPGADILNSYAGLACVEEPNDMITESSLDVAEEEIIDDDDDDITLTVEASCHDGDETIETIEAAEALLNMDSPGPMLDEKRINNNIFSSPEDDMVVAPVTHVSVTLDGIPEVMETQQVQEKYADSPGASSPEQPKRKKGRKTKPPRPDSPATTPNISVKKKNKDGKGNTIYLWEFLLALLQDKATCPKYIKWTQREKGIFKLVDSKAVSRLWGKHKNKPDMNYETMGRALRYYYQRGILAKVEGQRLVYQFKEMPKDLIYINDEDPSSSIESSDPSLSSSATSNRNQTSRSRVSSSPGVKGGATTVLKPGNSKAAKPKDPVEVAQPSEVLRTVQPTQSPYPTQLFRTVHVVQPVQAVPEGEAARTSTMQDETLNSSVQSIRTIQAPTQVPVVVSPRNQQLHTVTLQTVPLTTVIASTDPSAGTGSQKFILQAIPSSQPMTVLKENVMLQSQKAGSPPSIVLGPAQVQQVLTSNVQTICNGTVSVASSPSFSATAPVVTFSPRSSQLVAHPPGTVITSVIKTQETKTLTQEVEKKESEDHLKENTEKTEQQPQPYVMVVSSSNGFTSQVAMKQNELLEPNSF
# Summary of the method: as §1
# EHF = biological target: T5, EHF (Homo sapiens, UniProt Q9NZC4 1-300); details: protein: recombinant; tags: N-terminal GST; dsDNA, one strand shown
# T5 sequence: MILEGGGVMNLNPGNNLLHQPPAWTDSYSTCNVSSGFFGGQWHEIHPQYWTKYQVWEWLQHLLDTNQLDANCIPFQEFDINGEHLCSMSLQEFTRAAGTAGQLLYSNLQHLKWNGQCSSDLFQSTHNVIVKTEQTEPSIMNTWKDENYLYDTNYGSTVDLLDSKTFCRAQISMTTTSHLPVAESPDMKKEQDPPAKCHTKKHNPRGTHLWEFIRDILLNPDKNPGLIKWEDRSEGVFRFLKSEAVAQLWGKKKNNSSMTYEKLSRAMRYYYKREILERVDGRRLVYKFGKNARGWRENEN
# Summary of the method: as §1
# SPI1 = SPI1 (Homo sapiens, UniProt P17947 1-270); details: protein: recombinant; tags: N-terminal GST; dsDNA, one strand shown
# Summary of the method: as §1
# SPIB = SPIB (Homo sapiens, UniProt Q01892 1-262); details: protein: recombinant; tags: N-terminal GST; dsDNA, one strand shown
# Chain of SPIB (Q01892 whole entry): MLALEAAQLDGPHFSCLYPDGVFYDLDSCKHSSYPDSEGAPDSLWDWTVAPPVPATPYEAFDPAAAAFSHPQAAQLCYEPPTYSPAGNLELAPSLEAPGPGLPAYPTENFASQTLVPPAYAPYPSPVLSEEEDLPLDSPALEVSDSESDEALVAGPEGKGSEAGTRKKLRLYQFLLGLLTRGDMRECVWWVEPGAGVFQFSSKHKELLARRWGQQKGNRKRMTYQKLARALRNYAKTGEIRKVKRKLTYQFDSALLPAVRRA
# Summary of the method: as §1
# ELK3 = biological target: T6, ELK3 (Homo sapiens, UniProt P41970 1-407); details: protein: recombinant; tags: N-terminal GST; dsDNA, one strand shown
# T6 sequence: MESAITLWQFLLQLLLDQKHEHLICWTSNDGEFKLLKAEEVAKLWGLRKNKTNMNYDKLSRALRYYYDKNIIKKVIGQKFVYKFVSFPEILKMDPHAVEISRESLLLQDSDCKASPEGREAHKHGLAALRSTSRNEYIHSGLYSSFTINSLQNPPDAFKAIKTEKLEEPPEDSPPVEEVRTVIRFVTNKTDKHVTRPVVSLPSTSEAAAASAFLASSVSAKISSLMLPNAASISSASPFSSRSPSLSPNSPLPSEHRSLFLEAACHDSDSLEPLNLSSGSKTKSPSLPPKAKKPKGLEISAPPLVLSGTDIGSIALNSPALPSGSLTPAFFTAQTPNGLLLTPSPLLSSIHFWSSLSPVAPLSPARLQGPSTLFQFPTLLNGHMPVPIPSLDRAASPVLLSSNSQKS
# Summary of the method: as §1
# FEV = biological target: T7, FEV (Homo sapiens, UniProt Q99581 1-238); details: protein: recombinant; tags: N-terminal GST; dsDNA, one strand shown
# T7 sequence: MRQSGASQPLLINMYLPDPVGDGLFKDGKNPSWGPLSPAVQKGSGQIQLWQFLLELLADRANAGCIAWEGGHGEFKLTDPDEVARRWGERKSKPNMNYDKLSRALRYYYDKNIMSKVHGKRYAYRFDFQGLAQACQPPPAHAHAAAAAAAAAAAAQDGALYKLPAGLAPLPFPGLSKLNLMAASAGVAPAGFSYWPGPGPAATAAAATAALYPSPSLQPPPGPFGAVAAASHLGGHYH
# Summary of the method: as §1
# ETV5 = ETV5 (Homo sapiens, UniProt P41161 1-510); details: protein: recombinant; tags: N-terminal GST; dsDNA, one strand shown
# Chain of ETV5 (P41161 whole entry): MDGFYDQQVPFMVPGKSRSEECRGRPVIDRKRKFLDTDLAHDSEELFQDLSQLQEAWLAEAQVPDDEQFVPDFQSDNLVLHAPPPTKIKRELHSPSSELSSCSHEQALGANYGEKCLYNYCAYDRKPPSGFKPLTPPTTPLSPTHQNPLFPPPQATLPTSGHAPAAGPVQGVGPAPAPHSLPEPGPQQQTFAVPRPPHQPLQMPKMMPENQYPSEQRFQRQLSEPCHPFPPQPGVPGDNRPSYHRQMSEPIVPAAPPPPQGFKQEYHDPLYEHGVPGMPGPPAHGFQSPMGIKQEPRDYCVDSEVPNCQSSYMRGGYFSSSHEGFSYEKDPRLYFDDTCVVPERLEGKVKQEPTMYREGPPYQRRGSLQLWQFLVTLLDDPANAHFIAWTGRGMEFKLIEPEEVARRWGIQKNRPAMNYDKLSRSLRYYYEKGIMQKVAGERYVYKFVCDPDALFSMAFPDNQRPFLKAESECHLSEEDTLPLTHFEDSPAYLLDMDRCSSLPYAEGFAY
# Summary of the method: as §1
# HSF1 = HSF1 (Homo sapiens, UniProt Q00613 1-529); details: protein: recombinant; tags: N-terminal GST; chain copies: 3; dsDNA, one strand shown
# Chain of HSF1 (Q00613 whole entry): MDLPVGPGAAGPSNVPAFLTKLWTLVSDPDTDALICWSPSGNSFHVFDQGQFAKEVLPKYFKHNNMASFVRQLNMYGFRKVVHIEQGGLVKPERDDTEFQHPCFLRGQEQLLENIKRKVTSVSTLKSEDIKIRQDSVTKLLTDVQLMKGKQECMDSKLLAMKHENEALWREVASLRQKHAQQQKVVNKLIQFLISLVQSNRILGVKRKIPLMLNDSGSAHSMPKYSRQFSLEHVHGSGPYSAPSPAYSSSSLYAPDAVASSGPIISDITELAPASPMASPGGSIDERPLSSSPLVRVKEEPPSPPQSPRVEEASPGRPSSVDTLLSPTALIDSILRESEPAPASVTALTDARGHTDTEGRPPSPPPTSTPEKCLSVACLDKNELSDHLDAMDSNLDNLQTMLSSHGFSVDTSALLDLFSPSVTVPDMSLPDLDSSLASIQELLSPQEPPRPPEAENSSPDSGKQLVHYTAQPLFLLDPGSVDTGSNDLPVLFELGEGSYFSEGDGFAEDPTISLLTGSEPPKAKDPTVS
# Summary of the method: as §1
# SPIC = biological target: T8, SPIC (Homo sapiens, UniProt Q8N5J4 1-248); details: protein: recombinant; tags: N-terminal GST; dsDNA, one strand shown
# T8 sequence: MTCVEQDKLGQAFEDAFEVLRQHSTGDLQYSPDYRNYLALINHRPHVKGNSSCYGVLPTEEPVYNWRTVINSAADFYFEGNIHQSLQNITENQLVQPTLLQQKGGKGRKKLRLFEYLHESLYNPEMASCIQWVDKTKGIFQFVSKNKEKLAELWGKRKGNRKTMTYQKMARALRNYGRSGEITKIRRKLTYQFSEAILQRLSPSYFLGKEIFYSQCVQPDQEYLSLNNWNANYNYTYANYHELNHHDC
# Summary of the method: as §1
# ELF4 = ELF4 (Homo sapiens, UniProt Q99607 1-663); details: protein: recombinant; tags: N-terminal GST; dsDNA, one strand shown
# Chain of ELF4 (Q99607 whole entry): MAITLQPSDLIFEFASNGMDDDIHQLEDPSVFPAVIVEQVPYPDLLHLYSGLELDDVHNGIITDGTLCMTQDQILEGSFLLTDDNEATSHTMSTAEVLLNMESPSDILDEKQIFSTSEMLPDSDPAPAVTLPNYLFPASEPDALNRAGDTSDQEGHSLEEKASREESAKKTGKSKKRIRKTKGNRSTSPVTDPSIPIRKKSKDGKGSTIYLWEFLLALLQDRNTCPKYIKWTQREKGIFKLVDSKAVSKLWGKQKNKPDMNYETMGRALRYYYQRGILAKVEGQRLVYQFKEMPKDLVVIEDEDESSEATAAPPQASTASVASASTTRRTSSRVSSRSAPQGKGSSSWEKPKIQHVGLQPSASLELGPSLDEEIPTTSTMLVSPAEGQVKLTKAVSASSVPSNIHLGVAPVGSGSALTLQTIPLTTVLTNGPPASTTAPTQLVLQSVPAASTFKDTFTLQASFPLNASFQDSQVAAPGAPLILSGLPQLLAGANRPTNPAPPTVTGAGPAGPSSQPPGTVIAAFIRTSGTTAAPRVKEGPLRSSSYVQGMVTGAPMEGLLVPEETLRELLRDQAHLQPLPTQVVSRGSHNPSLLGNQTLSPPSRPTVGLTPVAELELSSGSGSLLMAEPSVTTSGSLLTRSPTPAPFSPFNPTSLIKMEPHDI
# Summary of the method: as §1
# ELK4 = biological target: T9, ELK4 (Homo sapiens, UniProt P28324-2 1-405); details: protein: recombinant; tags: N-terminal GST; dsDNA, one strand shown
# T9 sequence: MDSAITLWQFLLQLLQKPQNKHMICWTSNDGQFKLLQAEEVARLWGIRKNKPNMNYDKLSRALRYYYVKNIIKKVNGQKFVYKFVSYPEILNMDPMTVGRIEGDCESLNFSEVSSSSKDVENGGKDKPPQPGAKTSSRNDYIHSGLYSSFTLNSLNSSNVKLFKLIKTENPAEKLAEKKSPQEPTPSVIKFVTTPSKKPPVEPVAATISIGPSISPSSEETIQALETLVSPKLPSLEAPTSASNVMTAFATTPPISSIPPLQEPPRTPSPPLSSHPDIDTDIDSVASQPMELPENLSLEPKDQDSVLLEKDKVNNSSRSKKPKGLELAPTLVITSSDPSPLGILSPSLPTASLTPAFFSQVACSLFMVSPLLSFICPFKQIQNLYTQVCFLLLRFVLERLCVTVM
# Summary of the method: as §1
# ETV2 = biological target: T10, ETV2 (Homo sapiens, UniProt O00321 1-342); details: protein: recombinant; tags: N-terminal GST; dsDNA, one strand shown
# T10 sequence: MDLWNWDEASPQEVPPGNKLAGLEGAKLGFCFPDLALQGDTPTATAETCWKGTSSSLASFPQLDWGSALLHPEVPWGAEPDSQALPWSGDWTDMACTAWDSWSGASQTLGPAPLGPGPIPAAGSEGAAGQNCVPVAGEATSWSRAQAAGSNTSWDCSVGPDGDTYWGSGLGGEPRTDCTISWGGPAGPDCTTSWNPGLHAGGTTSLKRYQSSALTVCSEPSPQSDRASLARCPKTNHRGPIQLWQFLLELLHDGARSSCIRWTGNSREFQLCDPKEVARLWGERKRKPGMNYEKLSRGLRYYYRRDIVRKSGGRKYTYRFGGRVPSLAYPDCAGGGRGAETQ
# Summary of the method: as §1
# ELF3 = biological target: T11, ELF3 (Homo sapiens, UniProt P78545 1-371); details: protein: recombinant; tags: N-terminal GST; dsDNA, one strand shown
# T11 sequence: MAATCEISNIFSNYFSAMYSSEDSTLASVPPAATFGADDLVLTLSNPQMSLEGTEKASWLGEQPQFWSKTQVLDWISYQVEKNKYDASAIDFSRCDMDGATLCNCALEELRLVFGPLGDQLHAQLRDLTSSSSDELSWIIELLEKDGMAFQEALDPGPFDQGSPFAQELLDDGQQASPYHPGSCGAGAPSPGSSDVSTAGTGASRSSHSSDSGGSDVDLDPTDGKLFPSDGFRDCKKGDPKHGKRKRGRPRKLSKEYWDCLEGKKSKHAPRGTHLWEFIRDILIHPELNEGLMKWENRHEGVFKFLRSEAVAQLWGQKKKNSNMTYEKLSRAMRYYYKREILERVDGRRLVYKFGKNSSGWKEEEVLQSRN
# Summary of the method: as §1
# CRX = CRX (Homo sapiens, UniProt O43186 1-299); details: protein: recombinant; tags: N-terminal GST; dsDNA, one strand shown
# Chain of CRX (O43186 whole entry): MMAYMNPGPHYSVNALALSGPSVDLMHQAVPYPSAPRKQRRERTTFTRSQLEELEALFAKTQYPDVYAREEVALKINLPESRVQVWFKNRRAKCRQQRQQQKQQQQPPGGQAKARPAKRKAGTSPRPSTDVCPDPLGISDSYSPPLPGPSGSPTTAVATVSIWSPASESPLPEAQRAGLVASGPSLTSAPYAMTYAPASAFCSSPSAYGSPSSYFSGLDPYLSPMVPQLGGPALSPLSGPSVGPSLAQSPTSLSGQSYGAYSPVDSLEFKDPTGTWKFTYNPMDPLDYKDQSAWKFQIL
# Summary of the method: as §1
# ETV1 = ETV1 (Homo sapiens, UniProt P50549 1-477); details: protein: recombinant; tags: N-terminal GST; dsDNA, one strand shown
# Chain of ETV1 (P50549 whole entry): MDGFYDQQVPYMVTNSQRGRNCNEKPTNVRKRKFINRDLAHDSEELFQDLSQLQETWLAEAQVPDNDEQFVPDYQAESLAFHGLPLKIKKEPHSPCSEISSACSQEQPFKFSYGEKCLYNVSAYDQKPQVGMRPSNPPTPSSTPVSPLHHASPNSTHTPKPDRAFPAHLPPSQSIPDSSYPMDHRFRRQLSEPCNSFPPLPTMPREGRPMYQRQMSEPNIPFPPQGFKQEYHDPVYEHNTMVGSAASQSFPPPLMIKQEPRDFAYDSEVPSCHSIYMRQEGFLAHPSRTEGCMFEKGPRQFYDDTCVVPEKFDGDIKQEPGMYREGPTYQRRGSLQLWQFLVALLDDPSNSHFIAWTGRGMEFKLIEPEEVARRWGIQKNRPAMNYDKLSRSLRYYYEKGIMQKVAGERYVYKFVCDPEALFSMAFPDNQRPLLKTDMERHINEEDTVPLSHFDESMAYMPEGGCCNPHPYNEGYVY
# Summary of the method: as §1
sequence,measurement,setting,value
CGTCTA,binding signal,FLI1,"1.15 fold enrichment (6-mer frequency, TF over GST control)"
same,binding signal,ELK1,"1.26 fold enrichment (6-mer frequency, TF over GST control)"
same,binding signal,GABPA,"1.31 fold enrichment (6-mer frequency, TF over GST control)"
same,binding signal,ERG,"1.37 fold enrichment (6-mer frequency, TF over GST control)"
same,binding signal,ELF1,"1.31 fold enrichment (6-mer frequency, TF over GST control)"
same,binding signal,EHF,"1.27 fold enrichment (6-mer frequency, TF over GST control)"
same,binding signal,SPI1,"1.25 fold enrichment (6-mer frequency, TF over GST control)"
same,binding signal,SPIB,"1.37 fold enrichment (6-mer frequency, TF over GST control)"
same,binding signal,ELK3,"1.25 fold enrichment (6-mer frequency, TF over GST control)"
same,binding signal,FEV,"1.24 fold enrichment (6-mer frequency, TF over GST control)"
same,binding signal,ETV5,"1.31 fold enrichment (6-mer frequency, TF over GST control)"
same,binding signal,HSF1,"1.52 fold enrichment (6-mer frequency, TF over GST control)"
same,binding signal,SPIC,"1.16 fold enrichment (6-mer frequency, TF over GST control)"
same,binding signal,ELF4,"1.4 fold enrichment (6-mer frequency, TF over GST control)"
same,binding signal,ELK4,"1.34 fold enrichment (6-mer frequency, TF over GST control)"
same,binding signal,ETV2,"1.29 fold enrichment (6-mer frequency, TF over GST control)"
same,binding signal,ELF3,"1.29 fold enrichment (6-mer frequency, TF over GST control)"
same,binding signal,CRX,"1.28 fold enrichment (6-mer frequency, TF over GST control)"
same,binding signal,ETV1,"1.36 fold enrichment (6-mer frequency, TF over GST control)"
